# Experimental data taken from PubChem BioAssay AID463205 (Broad Institute, 2010).
# About 20 (0.8%) of roughly 2,400 compounds were called active.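 Rule for the calls: active = AC50 no more than ten times the highest tested concentration, or full inhibition at every dose giving a flat fit (cut at about 30 µM in these data); inconclusive = flat fit with activity between 30% and 70%, or poor-quality invalid fit; inactive = AC50 more than ten times the top tested dose.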 Many of the other results were omitted from the sample, so actives are more common in it than they were.
# Assay: luciferase-based ADP detection interference – biochemical, luminescence, cell-free, homogeneous, artefact control for GSK-3a inhibitor project, dose response (AID 463205);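 note: kinase-free counter-screen against the ADP-Glo detection reagents only; potency is for inhibitors that reduce the luminescence signal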
# Conditions: Cell-free ADP-Glo detection reagents, 5 uM ADP
row,SMILES,AC50
1,CCOC(=O)c1c(NC(=O)CN2C(=O)NC3(CCCCC3C)C2=O)sc(C)c1CC (stereo not drawn),> 30 µM (inactive)
2,CC(C)N=C(NC#N)SCc1ccc(F)cc1,> 30 µM (inactive)
3,N#CC1=C2SCN(Cc3ccco3)CN2C(=O)CC1c1c(F)cccc1Cl (stereo not drawn),> 30 µM (inactive)
4,CN(c1nc2nonc2nc1NC1CC1)C1CCOC1 (stereo not drawn),> 30 µM (inactive)
5,Cc1ccc(NC(=O)CSCc2nc3c(nnn3Cc3ccc(F)cc3)c(=O)[nH]2)c(C)c1,> 30 µM (inactive)
6,CC(C)OCCCNc1nc2c([nH]1)c(=O)n(C)c(=O)n2C,> 30 µM (inactive)
7,COc1ccc(C(=O)c2sc3nc(-c4ccc(OC)cc4)ccc3c2N)cc1,> 30 µM (inactive)
8,CCCC1=C(C(=O)OCC)C(c2ccc(N(C)C)cc2)n2ncnc2N1 (stereo not drawn),> 30 µM (inactive)
9,O=C(COC(=O)c1cccc(S(=O)(=O)N2CCOCC2)c1)Nc1ncc(Cl)cc1Cl,> 30 µM (inactive)
10,Cc1nc(NCC2CCCO2)nc2c1C(=O)CC(C)(C)C2 (stereo not drawn),> 30 µM (inactive)
11,COc1ccc(C(=O)Nc2nc(C)cc(C)n2)cc1,> 30 µM (inactive)
12,COc1ccc(/C=C/c2nc(N)nc(-c3ccccc3O)n2)cc1OC,> 30 µM (inactive)
13,CCCCN(CC)C(=O)c1oc2ccc(S(=O)(=O)N3CCCC3)cc2c1C,> 30 µM (inactive)
14,CC(C)CC(=O)NC(=S)Nc1sc2c(c1C(N)=O)CCC2,> 30 µM (inactive)
15,Cc1ccc(S(=O)(=O)N2CCN(CC(=O)N/N=C\c3ccccn3)CC2)cc1,> 30 µM (inactive)
16,CCNc1nc(NCC)nc(C(=O)OCCO)n1,> 30 µM (inactive)
17,O=C(Nc1cccc(Cl)c1N1CCOCC1)c1ccc(Br)o1,> 30 µM (inactive)
18,Cc1ccc2c(c1)COc1c3ccc(C(=O)N4CCOCC4)cc3nn1-2,> 30 µM (inactive)
19,CCOC(=O)c1sc(NC(=O)C2CC2)cc1C,> 30 µM (inactive)
20,Cn1c(=O)c2[nH]c(N3CCOCC3)nc2n(-c2ccccc2)c1=O,> 30 µM (inactive)
21,Cc1nc2ncnn2c(C)c1Cc1c(Cl)cccc1Cl,> 30 µM (inactive)
22,CC(C)=CC(=O)NCc1c(Cl)cccc1-n1cccc1,> 30 µM (inactive)
23,COc1ccccc1N1CCN(C(=O)c2cc(-c3ccccc3)on2)CC1,> 30 µM (inactive)
24,O=C(COC(=O)c1cccs1)Nc1ccc(Cl)cn1,> 30 µM (inactive)

row,SMILES,AC50
1,O=C(CSc1ccccc1)Nc1ccc2c(c1)C(=O)NC2=O,> 30 µM (inactive)
2,Cc1ccnc(NC(=O)Cn2c(=O)oc3cc(S(=O)(=O)N4CCCC4)ccc32)c1,> 30 µM (inactive)
3,O=C(COC(=O)c1ccc(F)cc1F)Nc1ccc(Cl)cn1,> 30 µM (inactive)
4,Cc1nc2sc3c(c2c(=O)o1)CC(C)(C)OC3,> 30 µM (inactive)
5,CC(=O)N1CCN(c2ccccc2NC(=O)c2ccc(-c3cccc([N+](=O)[O-])c3)o2)CC1,> 30 µM (inactive)
6,COc1ccccc1CC(=O)N1CCOCC1,> 30 µM (inactive)
7,CC(C)(C)NC(=O)/C(=C\c1ccccc1F)NC(=O)c1ccc([N+](=O)[O-])cc1,> 30 µM (inactive)
8,CCOC(=O)c1cnn(C)c1NC(=O)c1ccc(Cl)cc1Cl,> 30 µM (inactive)
9,O=[N+]([O-])c1cc(S(=O)(=O)c2ccc(N3CCCCC3)c([N+](=O)[O-])c2)ccc1N1CCCCC1,> 30 µM (inactive)
10,O=C(c1ccc2c3n(nc2c1)-c1ccc(Cl)cc1CO3)N1CCOCC1,> 30 µM (inactive)
11,CCn1c2ccc(F)cc2c2nc3ccccc3nc21,> 30 µM (inactive)
12,Cc1cccc(C(=O)O/N=C(\N)c2cccc([N+](=O)[O-])c2)c1,> 30 µM (inactive)
13,O=[N+]([O-])c1cc(S(=O)(=O)N2CCCCC2)ccc1NCCCN1CCOCC1,> 30 µM (inactive)
14,CC(=O)N1CCN(c2ccccc2NC(=O)c2ccc(Br)o2)CC1,> 30 µM (inactive)
15,CC1(C)Cc2cccc(C(=O)NCc3ccco3)c2O1,> 30 µM (inactive)
16,CCCCOC(=O)Nc1nnc(COc2ccccc2)s1,> 30 µM (inactive)
17,COc1ccc(/C=C/c2nc(N)nc(-c3ccccc3O)n2)cc1,> 30 µM (inactive)
18,COc1cccc(/C=c2\s/c(=C\C(=O)C(C)(C)C)[nH]c2=O)c1,> 30 µM (inactive)
19,O=c1cc(-c2ccsc2)oc2ccccc12,> 30 µM (inactive)
20,Cc1cc(NC(=O)CCSc2nc(-c3ccco3)cc(C(F)(F)F)n2)n(-c2ccccc2)n1,> 30 µM (inactive)
21,COc1ccc(S(=O)(=O)Nc2c(C(=O)O)[nH]c3ccc(OC)cc23)cc1,> 30 µM (inactive)
22,CCOC(=O)c1sc(NC(=O)C2CC2)nc1C,> 30 µM (inactive)
23,c1cncc(-c2nc(NCC3COc4ccccc4O3)c3ccccc3n2)c1 (stereo not drawn),> 30 µM (inactive)
24,COc1ccc(NC(=O)CSc2nnc(-c3cccc(O)c3)o2)cc1,> 30 µM (inactive)

row,SMILES,AC50
1,COc1ccc(/C=C2\Oc3cc(OCC(=O)N4CC(O)C[C@H]4C(=O)O)ccc3C2=O)cc1OC (stereo partly drawn),> 30 µM (inactive)
2,COc1cc(C2c3sc(=O)[nH]c3SC3C4CCC(C4)C23)ccc1O (stereo not drawn),> 30 µM (inactive)
3,COc1ccc2cc(C(=O)NCc3ccco3)c(=O)oc2c1,> 30 µM (inactive)
4,NC(=O)c1ccc(NC(=O)CSc2nnc(-c3ccc4c(c3)OCO4)o2)cc1,> 30 µM (inactive)
5,O=C(Nc1cccc(-c2cnc3ccccc3n2)c1)c1ccncc1,> 30 µM (inactive)
6,COc1ccc(O)c(-c2nc(N)nc(N)n2)c1,> 30 µM (inactive)
7,O=C(O)COc1c(Cl)cc(/C=C2/NC(=O)NC2=O)cc1Br,> 30 µM (inactive)
8,O=C(CSc1nnc(-c2ccc(O)cc2)o1)Nc1ccccc1Br,> 30 µM (inactive)
9,CCn1c2ccccc2c2nnc(SCC(N)=O)nc21,> 30 µM (inactive)
10,CCOc1ccc(S(=O)(=O)Nc2cccc(C(=O)NCCCn3ccnc3)c2)cc1,> 30 µM (inactive)
11,COCc1c(C(=O)N/N=C\c2cccnc2)nnn1-c1nonc1N,> 30 µM (inactive)
12,Cc1ccc(-c2cn3cccnc3n2)cc1NC(=O)c1cccs1,> 30 µM (inactive)
13,CC(=O)c1sc(NC(=O)CN2C(=O)NC3(CCCC3)C2=O)nc1-c1ccccc1,> 30 µM (inactive)
14,COCCOC(=O)c1[nH]c2c(c1C)C(=O)CC(c1cc(OC)c(OC)c(OC)c1)C2 (stereo not drawn),> 30 µM (inactive)
15,O=C(N/N=C/c1cccnc1)c1cc2c(ccc3ccccc32)o1,> 30 µM (inactive)
16,COc1cccc(/C=N/n2cncn2)c1OCC#N,> 30 µM (inactive)
17,COC(=O)C1(C#N)C(c2ccccc2)C1(C(=O)OC)C(=O)OC (stereo not drawn),> 30 µM (inactive)
18,Cc1cccc(C)c1OCC(O)CNC(C)c1ccccc1 (stereo not drawn),> 30 µM (inactive)
19,COc1ccc(Cl)cc1Nc1nc(N)c2ccccc2n1,> 30 µM (inactive)
20,NC(=O)c1ccsc1NC(=O)C1CC1,> 30 µM (inactive)
21,Cc1nnc(SCC(=O)N2c3ccccc3CC2C)s1 (stereo not drawn),> 30 µM (inactive)
22,CCCCc1ccc(NC(=O)N[C@H](C(=O)O)C(C)CC)cc1 (stereo partly drawn),> 30 µM (inactive)
23,Nc1nonc1-n1nnc(C(=O)N/N=C/c2ccccc2Cl)c1-c1ccccc1,> 30 µM (inactive)
24,CC(C)(C)C(=O)c1cnc(Nc2ccccc2Cl)s1,> 30 µM (inactive)

row,SMILES,AC50
1,Fc1ccc(-c2nc3n(n2)Cc2ccccc2-3)cc1,> 30 µM (inactive)
2,Cc1cc(=O)[nH]c2cc(O)ccc12,> 30 µM (inactive)
3,Nc1c(S(=O)(=O)c2ccccc2)nnn1-c1ccccc1,> 30 µM (inactive)
4,O=C(c1ccc(Cl)cc1)c1cnc(Nc2ccccc2)s1,> 30 µM (inactive)
5,CCn1c(C)nc2cc(-c3nc4n(n3)Cc3ccccc3-4)ccc21,24.3 µM (active)
6,CCN(CC)C(=O)c1oc2ccc(S(=O)(=O)N3CCCCCC3)cc2c1C,> 30 µM (inactive)
7,O=C1CC(c2cccs2)CC2=C1C(c1ccccc1)n1ncnc1N2 (stereo not drawn),> 30 µM (inactive)
8,CCOC(=O)c1cnc2c(Cl)c(Cl)ccc2c1N1CCN(C)CC1,> 30 µM (inactive)
9,CC1=C(C(=O)OCc2ccccc2)C(c2cccc(Br)c2)NC(=O)N1 (stereo not drawn),> 30 µM (inactive)
10,CCOc1ccc(Nc2nc(N(C)c3ccccc3)nc(N)c2[N+](=O)[O-])cc1,> 30 µM (inactive)
11,CC(=O)c1sc(NC(=O)CN2C(=O)C3CCCCC3C2=O)nc1-c1ccccc1 (stereo not drawn),> 30 µM (inactive)
12,O=C(NCCN1CCN(Cc2ccccc2)CC1)Nc1cc(Cl)cc(Cl)c1,> 30 µM (inactive)
13,COc1cccc(-c2nc(-c3ccccc3)[nH]c(=O)c2C#N)c1,> 30 µM (inactive)
14,O=C(NCCCn1ccnc1)C(=O)NC1CCCCC1,> 30 µM (inactive)
15,CCN(C(=O)C1CCCN1S(=O)(=O)c1cccc2nsnc12)c1ccccc1 (stereo not drawn),> 30 µM (inactive)
16,COc1ccc(CNc2ccc3cn[nH]c3c2)c(OC)c1OC,> 30 µM (inactive)
17,COc1ccc(-c2cc(C(=O)N3CCN(c4ccccc4)CC3)no2)cc1OC,> 30 µM (inactive)
18,COc1ccc(C(=O)NNC(=O)c2ccccn2)cc1,14.9 µM (active)
19,Cc1sc2ncnc(N3CCC(C(=O)Nc4ccc(C#N)cc4)CC3)c2c1C,> 30 µM (inactive)
20,COc1ccc(C(=O)c2ccccc2Cl)cc1,> 30 µM (inactive)
21,CCOC(=O)CC(C#N)c1c[nH]c2ccccc12 (stereo not drawn),> 30 µM (inactive)
